Assay results: the supplement of paper PMC10105736;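 active = MAPPIT score above the 99th percentile of random reference set scores in the same batch; inactive = at or below it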

Tests used:
Test in all cases: MAPPIT interaction score (arbitrary units); higher = stronger binary interaction signal, active = hit call of the paper
CG12576 = conditions: MAPPIT configuration: N-C; pair source set: screen_4
CG13887 = conditions: MAPPIT configuration: N-C; pair source set: screen_3
CG6845 = conditions: MAPPIT configuration: N-C; pair source set: screen_4
Tim17b2 = conditions: MAPPIT configuration: N-C; pair source set: screen_4
CG30355 = conditions: MAPPIT configuration: N-C; pair source set: screen_4
Vha16-2 = conditions: MAPPIT configuration: N-C; pair source set: screen_3
CG12607 = conditions: MAPPIT configuration: N-N; pair source set: Curagen_high_conf
CG17612 = conditions: MAPPIT configuration: N-C; pair source set: screen_4
CG30195 = conditions: MAPPIT configuration: N-N; pair source set: DPIM
Cp190 = conditions: MAPPIT configuration: N-C; pair source set: Lit-BM-16
Cpr72Ea = conditions: MAPPIT configuration: N-N; pair source set: Lit-BS-16
Trl = conditions: MAPPIT configuration: N-N; pair source set: Finley_Y2H
Ubc6 = target: Ubc6
Zasp52 = conditions: MAPPIT configuration: N-N
fl(2)d = conditions: MAPPIT configuration: N-N; pair source set: screen_2
su(Hw) = conditions: pair source set: Lit-BM-16

Measured: MAPPIT interaction score
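Also: HEK293T cells with Epo stimulation, STAT-responsive firefly luciferase reporter, fold induction versus unstimulated cells divided by the larger fold induction of two negative controls lacking either bait or prey.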

B1: Tsf2 (protein)
chain: MASSLVFVALVGALCFTLANAQHHYDEHKTTRMVWCTKSQAEQYKCQNLTVAIERDRALFDEVFLNLTCFMAYSADECIHHIDREKAHITTLDAGDVFTAGRYNSLIPIMQEKLEGGFADYQSVAVIKKGSLPDLNNLRDMRNKRVCFPWVGSLAGWIVPIHTLQREGGMEVVDCNNQVKTAASYFNNSCAVYSLSDKHNPIGDNSDKLCTLCTGKIPGGRCSSADPYFGYEGAFKCLLEKGDVAFLRHSTVNEMLQTTEFKNIAPDTFELLCRDGRRASINDYRQCNWGQVPADAIVTSSARSFSDRKQYQQFLKRIAELYSDGTRDDQSRQGGQSFNSRNNINDQNAYGQFDNNDPYRTQNQYDQYRSERLDSSFAEERNQQDGTNTSILYEKFRIFESKRYGKPNLLFQDSSRALTVIPEDDQSFTKYLGPAINFIYGIRECPVPAMTLCVTSENELDKCIKMRTALKAHLLKPELICKKMHSHINCMQFIEAGKADISVFDAGDVYTGGLNYDLVPFMSEVYNLGEPEYYVVAVAKEDDPDTELTYLKGKNTCHTGINTAAGWTYPMALFISNGWIRPYGCDSVRAAAEYFTKSCVPGAISNEYNTGVPYDSMCDLCHGTSYRYCRRDASEEYYGHTGAFRCLVEGGGHVAFMKHTTVMESTGGKRKEWWARNALNDDFELLCTDGTRAEIQDYKRCNLGKVKANAVVTRGGVNYNETQMNAYINLLTYAQQLYGRKEVDAFSFSMFSSPIGHYDLIFQDATRQLQVIPPNKRRYDAYLGSDFMRARRITDCYAGASQLALSVGLLLVGSLVAML
inactive: CG12576 0.0626 | CG13887 -0.181 | CG6845 0.127 | Tim17b2 0.851

B2: Cys (protein)
chain: MNVVKSLCILGLVLVSLIATQAADEQVVGGVSQLEGNSRKEALELLDATLAQLATGDGPSYKAINVTSVTGQVVAGSLNTYEVELDNGSDKKQCTVKIWTQPWLKENGTNIKIKCSGDDGELDRTW
inactive: CG12576 -0.0839 | CG30355 2.13 | Vha16-2 0.0929

B3: mod(mdg4) (protein)
chain: MADDEQFSLCWNNFNTNLSAGFHESLCRGDLVDVSLAAEGQIVKAHRLVLSVCSPFFRKMFTQMPSNTHAIVFLNNVSHSALKDLIQFMYCGEVNVKQDALPAFISTAESLQIKGLTDNDPAPQPPQESSPPPAAPHVQQQQIPAQRVQRQQPRASARYKIETVDDGLGDEKQSTTQIVIQTTAAPQATIVQQQQPQQAAQQIQSQQLQTGTTTTATLVSTNKRSAQRSSLTPASSSAGVKRSKTSTSANVMDPLDSTTETGATTTAQLVPQQITVQTSVVSAAEAKLHQQSPQQVRQEEAEYIDLPMELPTKSEPDYSEDHGDAAGDAEGTYVEDDTYGDMRYDDSYFTENEDAGNQTAANTSGGGVTATTSKAVVKQQSQNYSESSFVDTSGDQGNTEAQAATSASATKIPPRKRGRPKTKVEDQTPKPKLLEKLQAATLNEEASEPAVYASTTKGGVKLIFNGHLFKFSFRKADYSVFQCCYREHGEECKVRVVCDQKRVFPYEGEHVHFMQASDKSCLPSQFMPGESGVISSLSPSKELLMKNTTKLEEADDKEDEDFEEFEIQEIDEIELDEPEKTPAKEEEVDPNDFREKIKRRLQKALQNKKK
active: CG17612 4.86 | CG30195 2.59 | Ubc6; MAPPIT configuration: N-C, pair source set: screen_3 3.96 | Ubc6; MAPPIT configuration: N-N, pair source set: screen_2 5.53
inactive: CG12607 0.232 | Cp190 1.09 | Cpr72Ea -2.84 | Trl -0.456 | Zasp52; pair source set: Curagen_low_conf 0.192 | Zasp52; pair source set: Lit-BS-16 -0.533 | fl(2)d -0.311 | su(Hw); MAPPIT configuration: N-C 0.885 | su(Hw); MAPPIT configuration: N-N 0.105
